The source of these data is PubChem BioAssay AID624125 (The Scripps Research Institute Molecular Screening Center, 2012).

Values joined by “and” are separate entries in the source; they are usually repeats but may differ in a detail not shown here. Equal values may be shown once. Screen size: about 360,000 compounds; about 2,600 (0.72%) were called active.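 Rule for the calls: active = inhibition above its plate's cutoff, the mean inhibition of sample wells plus 3 SD (cut at about 27% in these data); inactive = the rest.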 For the sample, actives were picked, then their nearest neighbours and some compounds at random.

For the assay, the target named is Muscarinic acetylcholine receptor M4 (Homo sapiens) (UniProt P08173). The assay can be described thus: human M4 muscarinic receptor antagonists, primary screen, CHO cells, Fluo-8 calcium fluorescence (AID 624125).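 Note: 0% = acetylcholine EC80 with DMSO and 100% = DMSO without agonist.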 The conditions noted are these: CHO-hM4 cells, ACh EC80, Fluo-8 calcium fluorescence; at 3 µM; active compounds read high.
Muscarinic acetylcholine receptor M4 (Homo sapiens), sequence (P08173 whole entry, looked up): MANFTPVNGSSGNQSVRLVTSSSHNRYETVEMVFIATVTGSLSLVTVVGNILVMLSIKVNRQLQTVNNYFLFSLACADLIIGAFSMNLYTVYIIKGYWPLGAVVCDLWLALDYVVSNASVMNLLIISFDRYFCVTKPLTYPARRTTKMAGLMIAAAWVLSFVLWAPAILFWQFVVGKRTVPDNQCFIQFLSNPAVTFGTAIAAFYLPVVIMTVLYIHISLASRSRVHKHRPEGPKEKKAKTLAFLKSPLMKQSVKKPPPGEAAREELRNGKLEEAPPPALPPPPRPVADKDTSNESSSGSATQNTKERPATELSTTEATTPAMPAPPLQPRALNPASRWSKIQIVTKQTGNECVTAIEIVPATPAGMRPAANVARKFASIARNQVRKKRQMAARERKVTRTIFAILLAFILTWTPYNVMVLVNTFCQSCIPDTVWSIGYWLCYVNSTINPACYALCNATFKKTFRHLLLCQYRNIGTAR
By inhibition is commonly meant the change of the read-out against control, counted positive when it falls. Regarding `CC(C(=O)Nc1ccc(S(=O)(=O)N2CCCC2)cc1)N(C)Cc1ccc(F)cc1` (stereo unspecified), the inhibition was -3.14% (inactive).

For `Nc1cc2c(cc1Br)-c1ccc(F)cc1C2=O`, the inhibition is -3.7% (inactive).

As to `O=C1CCc2cc(S(=O)(=O)Nc3ccc(C(F)(F)F)cc3)cc3c2N1CC3`, the inhibition is -14.8% (inactive).

Regarding `COc1ccc(CC(=O)Nc2c3c(nn2-c2cccc(Cl)c2)CS(=O)C3)cc1` (stereo unspecified), the inhibition was 3.64% (inactive).

As to `CCn1c2ccccc2c2cc(NC(=S)N3CCOCC3)ccc21`, the inhibition is 3.52% (inactive).

In the case of `Cc1coc2c1c(C)cc1oc(=O)c(CC(=O)NCC(=O)N[C@H](C(=O)O)C(C)C)c(C)c12`, the inhibition was 12.9% (inactive).

Turning to `C=CCSc1nc(N)cc(=O)[nH]1`, the inhibition is 4.39% (inactive).

With `CCOC(=O)C1CCN(C(=O)Cn2nc(C)c3c(C)n(-c4ccccc4)nc3c2=O)CC1`, the inhibition is 9.38% (inactive).

Take `CN1/C(=C\C=C2\N=C(c3ccc(F)cc3)OC2=O)C(C)(C)c2ccccc21`: the inhibition is 50.7% (active).

Take `Cc1ccc(S(=O)(=O)N2CCC(C(=O)N[C@@H](C)C(=O)NCc3ccccc3)CC2)cc1`: the inhibition was -7.25% (inactive).

Regarding `CCOc1cc(NC(=O)c2ccccc2C(=O)O)c(OCC)cc1NC(=O)c1ccccc1F`, the inhibition is -12.1% (inactive).

With `COc1ccc(NC(=O)/C(Cl)=C(/Cl)S(=O)Cc2ccc(C)cc2)cn1` (stereo unspecified), the inhibition was 50.8% (active).

Regarding `O=C1NC(=O)C(c2ccc(Cl)cc2)N1` (stereo unspecified), the inhibition is -2.3% (inactive).

Regarding `COc1cccc(/C=N/Nc2cc(C)nc(-c3ccccc3O)n2)c1O`, the inhibition is 28.3% (active).

Turning to `Cc1ccc(S(=O)(=O)N(Cc2ccc(Cl)cc2)c2ccccc2C(=O)NCc2cccnc2)cc1`, the inhibition was 2.37% (inactive).

With `O=C1CSC(c2ccc(Cl)cc2)N1` (stereo unspecified), the inhibition is 27.7% (active).

In the case of `O=C(CSc1ccc([N+](=O)[O-])cn1)Nc1ccc(N2CCOCC2)cc1`, the inhibition is -3.21% (inactive).

For `Cc1cc(-c2nnc(SCC(=O)Nc3ccc(F)cc3)n2N)n[nH]1`, the inhibition was 8.94% (inactive).

With `COc1ccc(CN2CCCC(C(=O)N3CCCCC3)C2)cc1` (stereo unspecified), the inhibition is 1.76% (inactive).

Turning to `COc1ccc(C(CCN(Cc2ccc(OC)c(OC)c2)C(=O)CCl)c2ccccc2)cc1` (stereo unspecified), the inhibition is -0.52% (inactive).

On to `Cc1cc(=O)oc2c3c(cc(OCC(=O)N[C@H](C(=O)O)c4ccccc4)c12)OC(C)(C)CC3`, for which the inhibition is -5.66% (inactive).

Turning to `O=C(CN1C(=O)/C(=C\c2ccc(C(F)(F)F)cc2)Sc2ccccc21)NCc1ccco1`, the inhibition is 14.8% (inactive).

With `Cc1ccc(S(=O)(=O)N2CCCCC2)cc1NC(=O)CCNC(=O)c1ccccc1Cl`, the inhibition is -5.04% (inactive).

`COc1ccc(C(O)(C2CCCCC2)C(CN2CCCC2)c2ccccc2)cc1` (stereo unspecified): the inhibition was 5.79% (inactive).

`Cc1cc([N+](=O)[O-])c(NC2CCCCC2)c([N+](=O)[O-])c1`: the inhibition is 7.51% (inactive).

Turning to `CSc1ccccc1NC(=O)c1ccc2c(c1)CCN2S(C)(=O)=O`, the inhibition is -5.17% (inactive).

For the compound `O=C(Nc1ccccc1C(=O)N1CCOCC1)c1ccc(Cl)cc1`, the inhibition is -14.3% (inactive).

In the case of `Cc1cc(OCCN2CCCC2)ccc1C(C)C`, the inhibition was -0.72% (inactive).

Regarding `Cc1ccc(OCCNC(=O)CCNS(=O)(=O)c2ccc(Br)cc2)cc1`, the inhibition is -11.5% (inactive).

`O=C(/C=C(O)/C=C/c1ccc(O)cc1)/C=C/c1ccc(O)cc1`: the inhibition is 41.4% (active).

As to `Cc1ccc(C)c(N2CCN(C(=O)Cn3ncn4cccc4c3=O)CC2)c1`, the inhibition is -6.41% (inactive).

Turning to `Fc1ccccc1COc1ccccc1CNCc1ccncc1`, the inhibition was -4.74% (inactive).

Take `CCCOc1ccc(F)cc1-c1cc(C(=O)Nc2ccc(F)cc2)[nH]n1`: the inhibition was -2.62% (inactive).

Take `CCCCNCCS(=O)(=O)NCc1ccccc1`: the inhibition was 7.64% (inactive).

Consider `O=C(Nc1ccc(F)cc1)c1cc2c(s1)CCCC2`, for which the inhibition was 1.82% (inactive).

For `COC(=O)c1cc(S(=O)(=O)N2CCC(C(N)=O)CC2)oc1C`, the inhibition is -3.75% (inactive).

For the compound `COc1cccc(C(=O)NNS(=O)(=O)c2ccc(F)cc2)c1`, the inhibition is 9.85% (inactive).

With `CS(=O)(=O)c1ccc(C(=O)NNC(=O)c2cccs2)cc1`, the inhibition was 0.8% (inactive).

Turning to `CC(c1ccccn1)N(C)C(=O)c1ccc2nc(Cc3cccc(Cl)c3)oc2c1` (stereo unspecified), the inhibition is 0.98% (inactive).

Consider `Cc1nn(-c2ccccc2)c2c1c(C)c(CCC(=O)NCC1CCCO1)c(=O)n2C` (stereo unspecified), for which the inhibition is -9.84% (inactive).

Take `COc1ccc(C(=O)NC2CCCc3c2cnn3-c2cccc(C)c2C)c(OC)n1` (stereo unspecified): the inhibition was 30.6% (active).

`COc1ccc(S(=O)(=O)N2CCCC(C(=O)N3CCN(C)CC3)C2)cc1C` (stereo unspecified): the inhibition was -3.22% (inactive).

Consider `Nc1scc[n+]1Cc1cccc2cccnc12`, for which the inhibition is -7.43% (inactive).

For the compound `C=C(C)c1cccc(C(C)(C)NC(=O)NCCN(CC)CC)c1`, the inhibition was 61.6% (active).

Take `COCCn1c(SCC(=O)Nc2ccc(F)cc2F)nc2c(c1=O)SCC2`: the inhibition was -3.44% (inactive).

Turning to `Cc1nc2ccc(C(=O)N(C)CC3CCCN(CCc4ccc(Cl)cc4)C3)cc2[nH]1` (stereo unspecified), the inhibition was 19.4% (inactive).

As for `C#C[C@]1(O)CC[C@H]2[C@@H]3CCC4=CC(=O)CC[C@@H]4[C@H]3CC[C@@]21CC`, the inhibition was -4.91% (inactive) and 3.68% (inactive).

In the case of `O=C(c1ccccc1)C(O)(CN1CCCCC1)c1ccccc1` (stereo unspecified), the inhibition was 5.71% (inactive).

Turning to `CCCCc1nc2ccc(F)cc2cc1C`, the inhibition was -4.37% (inactive).

On to `Cc1cc(O)ccc1NC1=CC(=O)CC(C)(C)C1`, for which the inhibition was 2.61% (inactive).

In the case of `O=C(C1CCCO1)N1CCN(C(=S)Nc2cccc(Cl)c2)CC1` (stereo unspecified), the inhibition is 0.97% (inactive).

For the compound `Nc1c(C(=O)c2cccs2)sc2nsc(SCCN3CCCCC3)c12`, the inhibition was 42% (active).

Turning to `O=C(CN1CCN(Cc2ccccc2)CC1)Nc1ccc(F)c(F)c1`, the inhibition was 13% (inactive).

Take `COc1ccc(CC2(CO)CCN(Cc3cnn(C)c3)CC2)cc1`: the inhibition is -5.66% (inactive).

`CC1CCCCC1NC(=O)CN1CCC(O)(c2ccc3c(c2)OCO3)CC1` (stereo unspecified): the inhibition is -5.57% (inactive).

For `CCc1ccc(/C=N/NC(=O)c2nnn(-c3nonc3N)c2CN2CCc3ccccc32)cc1`, the inhibition was 6.06% (inactive).

Turning to `CN(Cc1ccc(F)cc1Cl)S(=O)(=O)c1cccs1`, the inhibition was -1.2% (inactive).

Regarding `COc1ccc(C(CNC(=O)c2cccc(S(=O)(=O)Nc3ccc(Br)cc3)c2)N(C)C)cc1` (stereo unspecified), the inhibition is 1.87% (inactive).

Turning to `O=C1/C(=C\c2ccc([N+](=O)[O-])cc2)CS(=O)(=O)C/C1=C/c1ccc([N+](=O)[O-])cc1`, the inhibition was 26.7% (active).

On to `COc1cc(-c2noc(C3CCCN(S(=O)(=O)c4cccc(Cl)c4)C3)n2)cc(OC)c1OC` (stereo unspecified), for which the inhibition was 30.5% (active).

As for `CC(C)(C)Nc1c(-c2cccs2)nc2ccccn12`, the inhibition is 6.54% (inactive).

For `CC(=O)NC(c1cccc(F)c1)c1nc(-c2cccc(F)c2)cs1` (stereo unspecified), the inhibition was -12% (inactive).

With `Cc1ccc(C(=O)NC(=S)Nc2ccc3[nH]c(=O)[nH]c3c2)cc1C`, the inhibition was -8.35% (inactive).

For the compound `CCCOc1ccccc1C(=O)NCCCC(=O)O`, the inhibition is -1.85% (inactive).

`CCN1CCN(C(=O)c2ccc(CN(c3ccc(C)c(C)c3)S(C)(=O)=O)cc2)CC1`: the inhibition was -4.91% (inactive).

`CCOC(=O)N1CCN(C(=O)c2ccc3c(c2)N(Cc2ccc(C)cc2)CCS3)CC1`: the inhibition is -7.97% (inactive).

As to `CCN1CCN(c2cc3nc(C)n(Cc4ccccc4)c(=O)c3cc2NC(=O)c2ccccc2F)CC1`, the inhibition is 84.6% (active).

In the case of `Cc1ccc(-c2ccc(=O)n(Cc3ccc(F)cc3Cl)n2)cc1`, the inhibition is 0.63% (inactive).

As to `Cc1c([N+](=O)[O-])c(N)nn1C`, the inhibition was -10.8% (inactive).

Regarding `c1ccc2c(c1)CSc1sccc1C2=C1CCNCC1`, the inhibition is 97.6% (active).

Take `CCC(Oc1ccccc1)C(=O)NCc1cccnc1` (stereo unspecified): the inhibition was -2.11% (inactive).
